Source: PubChem BioAssay
Shown are actives, neighbours in structure and some others; about 19% of the full set was active somewhere.
TDP1 block: blocks human tyrosyl-DNA phosphodiesterase 1; AID 485290; Q9NUW8; hit rate 0.28% among 350,000; Potency, µM (titrated, usually from 130 µM), hits mostly inhibitors; recombinant TDP1, AlphaScreen DNA substrate cleavage; also: nearly all actives have a fitted effect of over 40% in size
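E. coli-derived human Tdp1, 1 nM final. Cpd preinc 15 min RT; substrate 15 nM final, 5 min RT; AS bead mix 10 ug/ml final, 10 min RT. Signal loss = tyrosine-FITC cleavage. No-enzyme wells = max signal.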
DT40 TDP1 CPT: DT40-hTDP1 cell growth loss with CPT; Potency, µM (titrated, usually from 46.2 µM), actives largely listed as inhibitors; AID 686979; chicken DT40 Tdp1-/-;hTDP1 cells + 20 nM CPT, ATP luminescence, 48 h; hit rate 12% among 420,000; also: nearly all actives have a fitted effect of over 55% in size
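Cell growth measured by CellTiter-Glo luminescence after a minimum 48 h, 37 C compound exposure with 20 nM CPT in Tdp1-knockout DT40 cells stably expressing hTDP1, seeded 400/well; qHTS titration format.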
HepG2 tox: counter-screen for TGF-b inhibitors: cytotoxicity in HepG2 cells. Potency, µM (top dose mostly 46.1 µM), most hits filed as cytotoxic. hit rate 0.76% among 410,000. HepG2 CAGA-GFP viability, ATP luminescence, 18 h. AID 588856
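HepG2 CAGA-GFP cells (1000/well, DMEM with 1% FBS) received compound, then TGF-beta at 500 pg/mL final, and were incubated 18 hours at 37 degrees C. Viability was read by CellTiter-Glo luminescence. Media-only wells were set as complete cell-killing and DMSO as no toxicity.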
IL-1B inflam inh: inflammasome signaling inhibition, IL-1 beta readout; THP-1 LPS/ATP IL-1B secretion, AlphaLISA, 16 h; stronger effect = lower value; activity change, % at 57.5 µM; hit rate 4.7% among 360,000; AID 743279; in the data active = activity change below about -50%; inconclusive = mostly about -30% to -49%
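THP-1 cells pretreated 1 hr with compounds (up to 57.5 uM final), then stimulated with LPS (250 ng/mL final) plus ATP (1.25 mM final); secreted IL-1B measured by AlphaLISA after 16 hr, decreased signal indicating inhibition.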
TGFb inhibitor: inhibitors of TGF-b signaling; hit rate 1.2% among 410,000; HepG2 CAGA-GFP TGF-b/SMAD3 reporter, GFP fluorescence, 18 h; TGF-beta stimulated, 500 pg/mL final; Potency, µM (series often up to 46.1 µM), actives largely listed as inhibitors; also: nearly all actives have a fitted effect of over 65% in size
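Smad-responsive CAGA-GFP expression was quantified in HEPG2 cells exposed to compounds and 500 pg/mL final TGF-beta for 18 h at 37 degrees C; unstimulated wells defined full inhibition.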
TDP1 cell noCPT: qHTS for Inhibitors of human tyrosyl-DNA phosphodiesterase 1 (TDP1): qHTS in cells in absence of CPT. Potency, µM (series often up to 46.2 µM), actives largely listed as inhibitors. DT40 Tdp1-/- hTDP1 cells, no CPT, ATP luminescence, 48 h. hit rate 15% among 420,000; also: nearly all actives have a fitted effect of over 55% in size
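Luminescent ATP content (CellTiter-Glo) served as the growth readout. Knockout chicken DT40 cells expressing human TDP1 were exposed to compounds without camptothecin for a minimum 48 hr at 37 °C.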
Hits are given with their value; i = inactive; ? = inconclusive; nt = not tested or not shown; [ ] = another dose, or the depositor's remark. Unless noted, calls follow the shape of the dose curve; as a rule, active = well fitted curve in the direction sought with a large enough effect; inconclusive = small, poorly fitted or top-dose-only effect, or another doubt; inactive = no such curve, though single readings can be large; an effect the other way counts as inactive or inconclusive.

SMILES	TDP1 block	DT40 TDP1 CPT	HepG2 tox	IL-1B inflam inh	TGFb inhibitor	TDP1 cell noCPT
CC(O)(c1ccccc1)c1nc(-c2cccc(F)c2)cs1 (stereo not given)	nt	21µM	i	i	?	i
Cc1ccc(NC(=O)C2CCCN2S(=O)(=O)c2cccc3nsnc23)cc1Cl (stereo not given)	i	?	i	nt	?	?
CCOC(=O)c1ccc(NC(=O)CC2Nc3cc(C)c(C)cc3NC2=O)cc1 (stereo not given)	nt	?	i	nt	i	?
O=C(Nc1ccc(Oc2cccnc2)cc1)C1CCN(Cc2cc(Cl)ccc2O)CC1	i	8.2µM	i	i	13µM	13µM
CC(C)c1ccc(NC(=O)C2Cc3c(-c4cccc(F)c4)ccnc3O2)cc1 (stereo not given)	nt	16µM	i	-67	i	9.2µM
Cc1ccccc1NC(=O)c1sc2nc3c(c(-c4ccco4)c2c1N)CCCC3	i	16µM	i	?	i	?
OC(c1ccccc1)(c1ccccc1)C1CCN(CCCOc2ccc3c(c2)CCCC3)CC1	nt	4.11µM	nt	-115.1	nt	5.17µM
Cc1csc2nc(COC(=O)c3cccc(NC(=O)COc4ccc(Cl)cc4)c3)cc(=O)n12	i	i	i	nt	i	i
COc1ccc(-c2nn(-c3ccccc3)cc2/C=N/Nc2ccc(S(N)(=O)=O)cc2[N+](=O)[O-])cc1OC	i	i	i	i	i	?
CC(O)[C@@H]1NC(=O)[C@H](CCCCN)NC(=O)[C@@H](Cc2c[nH]c3ccccc23)NC(=O)[C@H](Cc2ccccc2)NC(=O)[C@@H](NC(=O)[C@H](N)Cc2ccccc2)CSSC[C@@H](C(=O)N[C@H](CO)[C@@H](C)O)NC1=O (stereo not given in full)	nt	i	nt	nt	nt	i
CCn1c(N2CCN(C(=S)NCC(C)C)CC2)nc2ccccc21	i	?	i	-53.8	i	i
CCc1cccc(-n2nnc(-c3nc(-c4cccs4)no3)c2N)c1	i	?	i	nt	i	?
CCOC(=O)C1CCN(C(=O)CCc2c(C)nc3cc(-c4ccc(OC)cc4OC)nn3c2C)CC1	i	?	i	i	i	?
O=C(Nc1cc(C(F)(F)F)ccc1Cl)c1cc(S(=O)(=O)NCc2ccccc2)ccc1F	i	?	i	nt	i	?
COc1ccccc1OCc1ccc(C(=O)NN)o1	i	i	i	i	i	i
CCOc1cc(-c2nc(-c3ccc(Br)cc3)no2)cc(OCC)c1OCC	nt	i	i	nt	i	i
COc1cc(-c2cc(OC)c3c(C)oc(C)c3c(=O)c2)ccc1OC(=O)c1ccc(C)cc1	i	5.2µM	i	nt	i	5.8µM
COc1ccc(N2Cc3cccc(C(=O)Nc4cc(C)cc(C)c4)c3C2=O)cc1	i	i	i	nt	i	i
COc1ccccc1CNS(=O)(=O)c1c(C(=O)N2CCC(C)CC2)c(C)n(C)c1C	i	i	i	nt	?	i
Cc1cc(C(F)F)n2nc(C(=O)Nc3cc(Cl)ccc3C)nc2n1	i	i	i	nt	?	i
CSCC[C@H](NC(=O)[C@H](Cc1ccccc1)NC(=O)[C@H](Cc1cnc[nH]1)NC(=O)CNC(=O)[C@@H](NC(=O)[C@H](C)NC(=O)[C@H](Cc1c[nH]c2ccccc12)NC(=O)[C@H](CC(C)C)NC(=O)[C@H](CC(N)=O)NC(=O)CN)[C@@H](C)O)C(N)=O	i	nt	nt	nt	nt	nt
COc1ccccc1N1CCN(CC(O)COCCOc2ccc(Br)cc2)CC1 (stereo not given)	i	16µM	i	i	?	?
COCCCN1C(=O)C(CC(=O)NCc2cccc3ccccc23)CC(C(=O)N2CCCCCC2)=C1C (stereo not given)	nt	i	nt	nt	nt	i
Cc1c(C(=O)NCc2ccc(F)cc2)sc(=O)n1Cc1ccc(Cl)c(Cl)c1	nt	?	i	-86	?	?
COC(=O)C1CCN(c2nc3ccccc3nc2C(C#N)C(=O)NCCc2ccccc2)CC1 (stereo not given)	i	?	i	i	i	?
Cc1cc(C)c(C)c(S(=O)(=O)N2CCC(C(=O)N3CC(C)CC(C)C3)CC2)c1C (stereo not given)	i[0.505 µM]	18.4µM	i	-74.7	i	25.9µM
O=c1oc2ccccc2c(NCc2ccc(Cl)cc2)c1[N+](=O)[O-]	i	i	i	i	?	i
